# Experimental data published in PubChem BioAssay (EPA / NIEHS).
# Inconclusive results are not listed. Active and inactive are the calls of the source. How the source made its calls: active means hit-call score of the fitted dose curve at least 0.9, where 1 is the maximum; inconclusive means response in the unintended direction; inactive means score below 0.9.
# Read-out: Cytochrome P450 3A4 (Homo sapiens) (UniProt P08684)
# Test: CLD_CYP3A4_48hr: CellzDirect (CLD) Gene Expression Assay for xenobiotic metabolism (CYP3A4) at 48 hours (AID 2283698)
# Outline: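 CYP3A4 induction read by qNPA chemiluminescence after 48 h, with fresh dosing solutions on consecutive days, in cultured human hepatocytes (two donors). Vehicle 0.2% DMSO as baseline; microscopy-based cytotoxicity annotated yes/no alongside data.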
# Chain of Cytochrome P450 3A4 (Homo sapiens) (P08684 whole entry, looked up): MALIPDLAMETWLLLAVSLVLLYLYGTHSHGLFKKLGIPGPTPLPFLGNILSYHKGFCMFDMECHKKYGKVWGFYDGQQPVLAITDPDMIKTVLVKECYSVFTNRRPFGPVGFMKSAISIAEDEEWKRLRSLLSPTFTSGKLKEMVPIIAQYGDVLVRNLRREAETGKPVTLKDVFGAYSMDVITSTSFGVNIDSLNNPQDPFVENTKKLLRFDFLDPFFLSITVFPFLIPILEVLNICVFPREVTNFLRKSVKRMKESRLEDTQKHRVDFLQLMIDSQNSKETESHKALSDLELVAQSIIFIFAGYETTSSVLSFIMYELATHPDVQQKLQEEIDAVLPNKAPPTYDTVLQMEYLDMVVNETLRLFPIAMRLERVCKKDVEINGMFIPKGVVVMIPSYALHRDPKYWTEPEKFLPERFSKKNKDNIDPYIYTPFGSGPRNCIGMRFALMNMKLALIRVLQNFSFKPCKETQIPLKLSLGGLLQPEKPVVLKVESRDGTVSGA
Structure (SMILES),outcome,AC50
CSC1=N[C@@](C)(c2ccccc2)C(=O)N1Nc1ccccc1,inactive,
O=[N+]([O-])c1cc(C(F)(F)F)c(Cl)c([N+](=O)[O-])c1Nc1ncc(C(F)(F)F)cc1Cl,inactive,
Nc1c(Cl)cc([N+](=O)[O-])cc1Cl,inactive,
CCCCSP(=O)(SCCCC)SCCCC,,20 µM (active)
CCOP(=O)(OCC)Oc1cc(C)nc(C(C)C)n1,,20 µM (active)
CC(COc1ccc(Oc2ccccc2)cc1)Oc1ccccn1 (configuration not stated),,3.97 µM (active)
CCCCOC(=O)c1ccccc1C(=O)O,inactive,
CC(C)[C@H](C(=O)O[C@H](C#N)c1cccc(Oc2ccccc2)c1)c1ccc(Cl)cc1,,20 µM (active)
CCOP(=S)(OCC)SCCSCC,,20 µM (active)
CN(C)NC(=O)CCC(=O)O,inactive,
COP(=O)(OC)OC(Br)C(Cl)(Cl)Br (configuration not stated),inactive,
FC(F)C(F)(F)OCC(Cn1cncn1)c1ccc(Cl)cc1Cl (configuration not stated),,1.89 µM (active)

# Read-out: Cytochrome P450 2B6 (Homo sapiens) (UniProt P20813)
# Test: CLD_CYP2B6_48hr: CellzDirect (CLD) Gene Expression Assay for xenobiotic metabolism (CYP2B6) at 48 hours (AID 2283699);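 further: actives raise transcript level above DMSO so potency reflects induction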
# Outline: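 CYP2B6 transcript induction, read by quantitative nuclease protection (S1 digestion, chemiluminescent detection) 48 h after dosing, is fitted upward against 0.2% DMSO. Cultured human liver primary cells, two donor preparations, received fresh chemical daily over multiple concentrations.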
Structure (SMILES),AC50,outcome
CSC1=N[C@@](C)(c2ccccc2)C(=O)N1Nc1ccccc1,1.16 µM (active),
O=[N+]([O-])c1cc(C(F)(F)F)c(Cl)c([N+](=O)[O-])c1Nc1ncc(C(F)(F)F)cc1Cl,,inactive
Cc1ccn2nc(S(=O)(=O)Nc3c(F)cccc3F)nc2n1,,inactive
Nc1c(Cl)cc([N+](=O)[O-])cc1Cl,6.25 µM (active),
CCCCSP(=O)(SCCCC)SCCCC,4.3 µM (active),
CCOP(=O)(OCC)Oc1cc(C)nc(C(C)C)n1,5.53 µM (active),
CC(=NC#N)N(C)Cc1ccc(Cl)nc1,,inactive
CCOP(=S)(Oc1cnc(C(C)(C)C)nc1)OC(C)C (configuration not stated),0.427 µM (active),
COc1cc(OC)nc(Sc2cccc(Cl)c2C(=O)O)n1,,inactive
C#CC(C)(C)NC(=O)c1cc(Cl)cc(Cl)c1,3.69 µM (active),
O=C(O)c1cc(Oc2ccc(C(F)(F)F)cc2Cl)ccc1[N+](=O)[O-],,inactive
CC(COc1ccc(Oc2ccccc2)cc1)Oc1ccccn1 (configuration not stated),3.53 µM (active),
CCCCN(CC)c1c([N+](=O)[O-])cc(C(F)(F)F)cc1[N+](=O)[O-],4.17 µM (active),
CCCCOC(=O)c1ccccc1C(=O)O,,inactive
CN1COCN(Cc2cnc(Cl)s2)C1=N[N+](=O)[O-],,inactive
CCCSP(=O)(OCC)Oc1ccc(Br)cc1Cl (configuration not stated),3.63 µM (active),
CC(C)[C@H](C(=O)O[C@H](C#N)c1cccc(Oc2ccccc2)c1)c1ccc(Cl)cc1,8.04 µM (active),
CCOP(=S)(OCC)SCCSCC,1.68 µM (active),

Structure (SMILES),AC50,outcome
CCCCOC(=O)[C@@H](C)Oc1ccc(Oc2ccc(C#N)cc2F)cc1,,inactive
CN(C)NC(=O)CCC(=O)O,,inactive
CNC(=O)Oc1cccc2c1OC(C)(C)O2,3.08 µM (active),
C[N+]1(C)CCCCC1,,inactive
CCNc1nc(Cl)nc(NC(C)(C)C#N)n1,3.45 µM (active),
CC(C)=CC1C(C(=O)OCN2C(=O)C3=C(CCCC3)C2=O)C1(C)C (configuration not stated),6.64 µM (active),
C=C(C)[C@H]1Cc2c(ccc3c2O[C@@H]2COc4cc(OC)c(OC)cc4[C@@H]2C3=O)O1,,inactive
CCCOc1nn(C(=O)NS(=O)(=O)c2ccccc2C(=O)OC)c(=O)n1C,,inactive
COP(=O)(OC)OC(Br)C(Cl)(Cl)Br (configuration not stated),,inactive
CC(C1CC1)C(O)(Cn1cncn1)c1ccc(Cl)cc1 (configuration not stated),2.42 µM (active),
CCOP(=S)(OCC)Oc1ccc2c(C)c(Cl)c(=O)oc2c1,1.01 µM (active),
FC(F)C(F)(F)OCC(Cn1cncn1)c1ccc(Cl)cc1Cl (configuration not stated),0.321 µM (active),
CCOP(=O)(NC(C)C)Oc1ccc(SC)c(C)c1 (configuration not stated),10.7 µM (active),
COP(=O)(NC(C)=O)SC (configuration not stated),,inactive
Cc1nn(-c2cc(NS(C)(=O)=O)c(Cl)cc2Cl)c(=O)n1C(F)F,6.7 µM (active),
CN(C)[C@@H]1C(=O)C(C(N)=O)=C(O)[C@@]2(O)C(=O)C3=C(O)c4c(O)cccc4[C@@](C)(O)[C@H]3[C@H](O)[C@@H]12,,inactive
COc1cccc(C(=O)NN(C(=O)c2cc(C)cc(C)c2)C(C)(C)C)c1C,,inactive
